# Measurements from article PMC7862700, “An all-to-all approach to the identification of sequence-specific readers for epigenetic DNA modifications on cytosine”.
# Key:
# Test in all cases: DAPPL (digital affinity profiling via proximity ligation, sequencing); 10 mM Tris-HCl pH 7.5, 50 mM NaCl, 1 mM DTT, 4% glycerol, room temperature, 30 min; GST-TFs on glutathione beads, 16-mer random dsDNA library, 0.1% formaldehyde crosslink after washing; high values mean tight binding
# Settings in all cases: protein: recombinant; tags: N-terminal GST; dsDNA, one strand shown
# [1] = molecular target: T1, FLI1 (Homo sapiens, UniProt Q01543 1-452)
# T1 sequence: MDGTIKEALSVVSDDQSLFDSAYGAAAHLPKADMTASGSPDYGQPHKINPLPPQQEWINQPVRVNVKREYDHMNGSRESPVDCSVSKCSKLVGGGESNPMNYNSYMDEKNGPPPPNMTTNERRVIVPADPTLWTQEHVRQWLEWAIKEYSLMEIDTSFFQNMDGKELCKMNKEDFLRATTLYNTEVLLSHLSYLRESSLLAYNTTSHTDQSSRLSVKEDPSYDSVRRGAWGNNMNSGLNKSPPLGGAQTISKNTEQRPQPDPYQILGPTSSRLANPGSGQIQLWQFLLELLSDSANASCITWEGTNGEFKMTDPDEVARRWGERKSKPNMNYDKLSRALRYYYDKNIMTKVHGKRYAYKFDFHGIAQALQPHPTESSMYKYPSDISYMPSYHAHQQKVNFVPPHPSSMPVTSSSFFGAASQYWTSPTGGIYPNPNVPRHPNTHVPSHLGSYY
# Method in brief: (§1)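 Yeast served to express human transcription factors as GST fusions, which were then captured on glutathione beads and labelled with DNA barcodes. Pooled with a tag-only sample, they were incubated with 200 nmole of a 16-mer random double-stranded DNA library for 30 min at room temperature in Tris/NaCl/DTT/glycerol buffer, washed, crosslinked with 0.1% formaldehyde, ligated by proximity, amplified by PCR and sequenced. Dividing each hexamer's read frequency for a factor by its frequency for the tag-only sample gives the binding signal.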
# [2] = molecular target: T2, ELK1 (Homo sapiens, UniProt P19419 1-428)
# T2 sequence: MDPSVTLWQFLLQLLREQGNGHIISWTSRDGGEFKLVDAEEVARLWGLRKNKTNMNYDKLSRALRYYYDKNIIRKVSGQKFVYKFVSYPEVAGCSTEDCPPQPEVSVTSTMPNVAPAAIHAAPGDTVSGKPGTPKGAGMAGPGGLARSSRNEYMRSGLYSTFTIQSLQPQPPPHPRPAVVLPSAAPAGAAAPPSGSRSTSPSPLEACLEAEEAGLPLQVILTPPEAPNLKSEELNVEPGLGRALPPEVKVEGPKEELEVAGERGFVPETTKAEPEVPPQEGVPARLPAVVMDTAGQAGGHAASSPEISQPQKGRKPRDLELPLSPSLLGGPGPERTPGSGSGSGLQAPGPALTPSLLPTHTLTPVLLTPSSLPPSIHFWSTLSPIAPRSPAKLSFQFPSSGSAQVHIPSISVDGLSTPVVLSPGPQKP
# Method in brief: as §1
# [3] = molecular target: T3, GABPA (Homo sapiens, UniProt Q06546 1-454)
# T3 sequence: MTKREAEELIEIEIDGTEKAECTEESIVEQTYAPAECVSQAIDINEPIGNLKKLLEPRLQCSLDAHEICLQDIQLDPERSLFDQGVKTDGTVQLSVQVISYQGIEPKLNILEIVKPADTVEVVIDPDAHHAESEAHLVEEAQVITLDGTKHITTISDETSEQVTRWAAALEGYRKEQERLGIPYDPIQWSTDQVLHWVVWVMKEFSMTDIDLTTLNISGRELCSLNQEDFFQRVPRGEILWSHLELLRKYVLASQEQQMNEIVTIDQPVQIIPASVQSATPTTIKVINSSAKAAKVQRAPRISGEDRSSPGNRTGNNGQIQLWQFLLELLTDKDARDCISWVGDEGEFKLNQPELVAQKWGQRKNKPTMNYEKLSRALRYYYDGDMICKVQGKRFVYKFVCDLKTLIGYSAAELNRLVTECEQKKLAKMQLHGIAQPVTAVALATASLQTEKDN
# Method in brief: as §1
# [4] = molecular target: ELF1 (Homo sapiens, UniProt P32519 1-619)
# Method in brief: as §1
# [5] = molecular target: SPIB (Homo sapiens, UniProt Q01892 1-262)
# Method in brief: as §1
# [6] = molecular target: T4, ELK3 (Homo sapiens, UniProt P41970 1-407)
# T4 sequence: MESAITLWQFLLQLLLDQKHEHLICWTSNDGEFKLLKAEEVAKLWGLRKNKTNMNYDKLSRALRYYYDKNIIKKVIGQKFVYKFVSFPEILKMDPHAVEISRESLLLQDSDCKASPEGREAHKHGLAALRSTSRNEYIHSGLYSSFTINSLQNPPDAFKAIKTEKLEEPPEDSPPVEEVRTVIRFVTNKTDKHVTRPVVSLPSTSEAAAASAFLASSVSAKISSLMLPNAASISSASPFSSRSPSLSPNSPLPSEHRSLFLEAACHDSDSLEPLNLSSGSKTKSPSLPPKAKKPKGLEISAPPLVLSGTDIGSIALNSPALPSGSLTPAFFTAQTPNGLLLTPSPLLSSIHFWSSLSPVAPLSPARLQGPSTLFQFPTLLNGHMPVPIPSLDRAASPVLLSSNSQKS
# Method in brief: as §1
# [7] = molecular target: T5, ELK4 (Homo sapiens, UniProt P28324-2 1-405)
# T5 sequence: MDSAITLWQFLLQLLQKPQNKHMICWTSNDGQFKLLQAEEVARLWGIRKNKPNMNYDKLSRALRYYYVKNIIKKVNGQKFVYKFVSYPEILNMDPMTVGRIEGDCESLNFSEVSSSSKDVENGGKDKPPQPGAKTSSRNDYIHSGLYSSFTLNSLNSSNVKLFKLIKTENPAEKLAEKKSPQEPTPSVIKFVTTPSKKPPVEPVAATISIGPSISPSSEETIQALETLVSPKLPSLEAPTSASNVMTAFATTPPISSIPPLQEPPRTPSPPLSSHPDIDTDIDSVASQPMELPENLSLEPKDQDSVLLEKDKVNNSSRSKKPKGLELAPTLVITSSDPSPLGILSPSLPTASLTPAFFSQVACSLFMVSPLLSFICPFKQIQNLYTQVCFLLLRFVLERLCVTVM
# Method in brief: as §1
# [8] = molecular target: T6, ETV2 (Homo sapiens, UniProt O00321 1-342)
# T6 sequence: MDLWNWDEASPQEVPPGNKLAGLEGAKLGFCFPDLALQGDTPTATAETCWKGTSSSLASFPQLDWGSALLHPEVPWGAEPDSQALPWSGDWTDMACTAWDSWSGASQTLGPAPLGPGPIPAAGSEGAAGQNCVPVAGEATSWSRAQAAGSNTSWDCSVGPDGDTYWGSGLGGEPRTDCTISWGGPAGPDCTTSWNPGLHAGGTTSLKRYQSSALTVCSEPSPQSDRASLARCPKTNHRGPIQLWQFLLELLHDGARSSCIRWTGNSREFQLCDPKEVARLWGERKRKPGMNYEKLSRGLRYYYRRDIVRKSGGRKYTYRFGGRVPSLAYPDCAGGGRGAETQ
# Method in brief: as §1
# [9] = molecular target: T7, ELF3 (Homo sapiens, UniProt P78545 1-371)
# T7 sequence: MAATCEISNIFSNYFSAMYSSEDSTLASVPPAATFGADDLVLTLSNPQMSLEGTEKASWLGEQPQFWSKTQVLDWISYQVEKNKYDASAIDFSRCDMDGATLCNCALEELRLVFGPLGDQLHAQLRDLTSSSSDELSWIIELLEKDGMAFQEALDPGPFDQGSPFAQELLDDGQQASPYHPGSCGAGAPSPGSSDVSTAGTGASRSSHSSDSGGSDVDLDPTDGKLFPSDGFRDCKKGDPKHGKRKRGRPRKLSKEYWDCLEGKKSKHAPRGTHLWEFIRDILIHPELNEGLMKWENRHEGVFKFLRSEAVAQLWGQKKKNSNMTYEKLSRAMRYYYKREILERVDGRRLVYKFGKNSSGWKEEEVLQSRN
# Method in brief: as §1
# [10] = molecular target: ETV1 (Homo sapiens, UniProt P50549 1-477)
# Method in brief: as §1
# [11] = molecular target: T8, ETV3L (Homo sapiens, UniProt Q6ZN32 1-361)
# T8 sequence: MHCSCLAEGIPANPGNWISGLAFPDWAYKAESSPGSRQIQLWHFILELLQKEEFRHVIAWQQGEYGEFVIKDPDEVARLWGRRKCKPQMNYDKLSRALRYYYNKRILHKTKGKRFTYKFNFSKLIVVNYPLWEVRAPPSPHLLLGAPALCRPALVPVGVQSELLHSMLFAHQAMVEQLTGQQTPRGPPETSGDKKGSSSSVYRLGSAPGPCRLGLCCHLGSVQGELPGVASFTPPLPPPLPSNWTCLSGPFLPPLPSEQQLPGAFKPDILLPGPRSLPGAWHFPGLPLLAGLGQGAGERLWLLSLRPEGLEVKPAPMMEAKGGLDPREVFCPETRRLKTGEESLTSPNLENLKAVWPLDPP
# Method in brief: as §1
# [12] = molecular target: T9, ETV7 (Homo sapiens, UniProt Q9Y603 1-341)
# T9 sequence: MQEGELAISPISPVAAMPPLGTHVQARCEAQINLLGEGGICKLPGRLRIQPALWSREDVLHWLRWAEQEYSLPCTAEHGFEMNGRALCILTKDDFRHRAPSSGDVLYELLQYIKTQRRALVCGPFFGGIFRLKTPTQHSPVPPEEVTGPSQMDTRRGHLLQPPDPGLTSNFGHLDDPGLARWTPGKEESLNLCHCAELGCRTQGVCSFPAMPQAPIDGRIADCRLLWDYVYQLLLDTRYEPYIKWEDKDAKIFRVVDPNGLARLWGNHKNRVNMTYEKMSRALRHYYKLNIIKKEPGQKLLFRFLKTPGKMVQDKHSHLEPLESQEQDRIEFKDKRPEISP
# Method in brief: as §1
# [13] = molecular target: T10, ETV3 (Homo sapiens, UniProt P41162-2 1-143)
# T10 sequence: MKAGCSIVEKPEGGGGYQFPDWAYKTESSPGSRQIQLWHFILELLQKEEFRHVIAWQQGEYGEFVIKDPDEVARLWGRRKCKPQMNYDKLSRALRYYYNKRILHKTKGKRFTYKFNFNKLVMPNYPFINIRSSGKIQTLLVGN
# Method in brief: as §1
# [14] = molecular target: ELF4 (Homo sapiens, UniProt Q99607 1-663)
# Method in brief: as §1
# [15] = molecular target: T11, ERF (Homo sapiens, UniProt P50548 1-548)
# T11 sequence: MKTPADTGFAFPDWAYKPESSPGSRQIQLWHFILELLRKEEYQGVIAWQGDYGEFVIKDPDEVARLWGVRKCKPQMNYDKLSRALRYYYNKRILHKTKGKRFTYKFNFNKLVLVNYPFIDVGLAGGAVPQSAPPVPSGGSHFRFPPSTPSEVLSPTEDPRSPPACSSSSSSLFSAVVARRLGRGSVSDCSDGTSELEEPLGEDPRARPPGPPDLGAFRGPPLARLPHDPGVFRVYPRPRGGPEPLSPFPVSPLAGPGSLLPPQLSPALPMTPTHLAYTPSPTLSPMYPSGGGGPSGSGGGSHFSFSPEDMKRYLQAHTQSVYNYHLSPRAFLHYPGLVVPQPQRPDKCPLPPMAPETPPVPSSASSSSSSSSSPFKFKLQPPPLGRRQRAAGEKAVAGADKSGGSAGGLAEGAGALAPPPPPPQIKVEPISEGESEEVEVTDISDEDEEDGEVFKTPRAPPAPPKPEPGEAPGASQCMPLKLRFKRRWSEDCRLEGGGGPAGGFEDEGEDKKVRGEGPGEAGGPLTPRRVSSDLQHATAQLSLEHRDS
# Method in brief: as §1
# [16] = molecular target: ETV6 (Homo sapiens, UniProt P41212 1-452)
# Method in brief: as §1
# Sequence of SPIB (Q01892 whole entry): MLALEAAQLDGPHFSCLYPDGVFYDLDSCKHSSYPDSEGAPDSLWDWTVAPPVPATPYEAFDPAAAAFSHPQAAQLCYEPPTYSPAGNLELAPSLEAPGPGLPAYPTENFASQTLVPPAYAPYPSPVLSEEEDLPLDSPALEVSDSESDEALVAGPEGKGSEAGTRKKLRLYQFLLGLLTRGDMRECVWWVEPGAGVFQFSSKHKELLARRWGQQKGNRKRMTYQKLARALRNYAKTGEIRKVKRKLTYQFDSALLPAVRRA
# Sequence of ELF1 (P32519 whole entry): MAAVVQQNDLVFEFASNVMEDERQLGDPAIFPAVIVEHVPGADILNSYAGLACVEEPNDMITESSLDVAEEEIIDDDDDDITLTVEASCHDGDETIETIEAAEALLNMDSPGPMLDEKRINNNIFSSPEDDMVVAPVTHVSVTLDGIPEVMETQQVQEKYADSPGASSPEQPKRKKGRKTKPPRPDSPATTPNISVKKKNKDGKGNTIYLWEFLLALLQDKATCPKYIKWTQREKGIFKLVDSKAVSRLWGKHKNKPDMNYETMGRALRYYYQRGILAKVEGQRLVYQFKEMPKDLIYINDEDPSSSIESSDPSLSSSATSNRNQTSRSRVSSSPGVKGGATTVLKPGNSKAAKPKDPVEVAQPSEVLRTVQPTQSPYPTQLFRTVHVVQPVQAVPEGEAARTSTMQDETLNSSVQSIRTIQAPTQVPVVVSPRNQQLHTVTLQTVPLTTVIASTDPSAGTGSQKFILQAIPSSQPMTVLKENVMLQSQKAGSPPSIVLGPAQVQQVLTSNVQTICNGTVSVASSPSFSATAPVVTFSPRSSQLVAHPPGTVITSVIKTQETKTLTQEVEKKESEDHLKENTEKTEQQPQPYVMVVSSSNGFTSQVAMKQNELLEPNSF
# Sequence of ETV6 (P41212 whole entry): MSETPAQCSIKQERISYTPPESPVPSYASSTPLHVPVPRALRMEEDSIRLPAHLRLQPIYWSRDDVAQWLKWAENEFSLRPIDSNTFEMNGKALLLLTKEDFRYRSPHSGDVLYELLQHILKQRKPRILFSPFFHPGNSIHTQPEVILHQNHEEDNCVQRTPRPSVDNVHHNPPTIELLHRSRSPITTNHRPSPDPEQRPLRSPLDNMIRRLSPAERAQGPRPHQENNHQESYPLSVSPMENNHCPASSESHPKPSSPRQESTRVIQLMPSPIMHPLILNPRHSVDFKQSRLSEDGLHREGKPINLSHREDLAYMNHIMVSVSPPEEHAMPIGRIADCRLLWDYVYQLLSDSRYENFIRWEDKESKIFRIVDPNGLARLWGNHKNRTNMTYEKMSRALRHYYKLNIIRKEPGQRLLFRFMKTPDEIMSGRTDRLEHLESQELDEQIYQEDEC
# Sequence of ELF4 (Q99607 whole entry): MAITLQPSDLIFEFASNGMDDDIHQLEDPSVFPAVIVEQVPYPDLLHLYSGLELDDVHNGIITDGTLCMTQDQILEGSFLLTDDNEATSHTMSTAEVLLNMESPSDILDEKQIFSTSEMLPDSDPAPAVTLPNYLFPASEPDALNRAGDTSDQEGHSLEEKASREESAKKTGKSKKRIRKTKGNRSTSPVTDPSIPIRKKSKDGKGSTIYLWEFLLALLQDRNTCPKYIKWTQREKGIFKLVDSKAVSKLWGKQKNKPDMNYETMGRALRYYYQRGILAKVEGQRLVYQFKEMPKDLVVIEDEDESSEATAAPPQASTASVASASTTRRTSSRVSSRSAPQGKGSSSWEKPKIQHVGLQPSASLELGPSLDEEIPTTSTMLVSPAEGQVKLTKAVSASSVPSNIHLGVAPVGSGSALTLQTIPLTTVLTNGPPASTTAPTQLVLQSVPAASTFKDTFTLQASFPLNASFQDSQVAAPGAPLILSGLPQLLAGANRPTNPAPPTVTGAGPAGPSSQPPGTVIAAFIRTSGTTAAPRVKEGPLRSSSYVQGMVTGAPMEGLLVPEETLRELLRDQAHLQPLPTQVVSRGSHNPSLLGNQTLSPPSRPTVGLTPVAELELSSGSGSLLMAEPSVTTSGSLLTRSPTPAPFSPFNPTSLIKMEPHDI
# Sequence of ETV1 (P50549 whole entry): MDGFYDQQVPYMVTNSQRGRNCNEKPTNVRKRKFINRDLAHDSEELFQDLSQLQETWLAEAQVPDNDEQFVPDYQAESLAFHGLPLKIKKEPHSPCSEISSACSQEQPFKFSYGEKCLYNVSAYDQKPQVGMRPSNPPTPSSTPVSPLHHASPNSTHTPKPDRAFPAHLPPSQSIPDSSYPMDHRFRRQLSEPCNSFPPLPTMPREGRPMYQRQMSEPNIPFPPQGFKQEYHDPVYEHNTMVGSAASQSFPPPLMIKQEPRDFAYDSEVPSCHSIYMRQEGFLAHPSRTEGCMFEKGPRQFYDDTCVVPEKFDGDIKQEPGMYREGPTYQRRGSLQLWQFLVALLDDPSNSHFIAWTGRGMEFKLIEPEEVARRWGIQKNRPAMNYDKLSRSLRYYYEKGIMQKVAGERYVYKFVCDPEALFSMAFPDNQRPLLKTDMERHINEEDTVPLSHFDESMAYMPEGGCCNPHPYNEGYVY
sequence,measurement,setting,value
GGTTCT,binding signal,[1],"1.07 fold enrichment (6-mer frequency, TF over GST control)"
same,binding signal,[2],"1.02 fold enrichment (6-mer frequency, TF over GST control)"
same,binding signal,[3],"1.02 fold enrichment (6-mer frequency, TF over GST control)"
same,binding signal,[4],"1.03 fold enrichment (6-mer frequency, TF over GST control)"
same,binding signal,[5],"1.05 fold enrichment (6-mer frequency, TF over GST control)"
same,binding signal,[6],"1.11 fold enrichment (6-mer frequency, TF over GST control)"
same,binding signal,[7],"1.03 fold enrichment (6-mer frequency, TF over GST control)"
same,binding signal,[8],"1.19 fold enrichment (6-mer frequency, TF over GST control)"
same,binding signal,[9],"1.08 fold enrichment (6-mer frequency, TF over GST control)"
same,binding signal,[10],"1.01 fold enrichment (6-mer frequency, TF over GST control)"
same,binding signal,[11],"1.01 fold enrichment (6-mer frequency, TF over GST control)"
same,binding signal,[12],"1.01 fold enrichment (6-mer frequency, TF over GST control)"
same,binding signal,[13],"1 fold enrichment (6-mer frequency, TF over GST control)"
AGAAAC,binding signal,[1],"1.04 fold enrichment (6-mer frequency, TF over GST control)"
same,binding signal,[2],"1.02 fold enrichment (6-mer frequency, TF over GST control)"
same,binding signal,[14],"1.01 fold enrichment (6-mer frequency, TF over GST control)"
same,binding signal,[9],"1.02 fold enrichment (6-mer frequency, TF over GST control)"
same,binding signal,[15],"1.05 fold enrichment (6-mer frequency, TF over GST control)"
same,binding signal,[12],"1.16 fold enrichment (6-mer frequency, TF over GST control)"
same,binding signal,[13],"1.01 fold enrichment (6-mer frequency, TF over GST control)"
same,binding signal,[16],"1.03 fold enrichment (6-mer frequency, TF over GST control)"
